Hits are enriched below; roughly 2.8% of the tested compounds scored in any of these assays.
CF NFkB block: cystic fibrosis NF-kB activation inhibition | actives 0.86% (n = 360,000) | AID 588850 | KKLEB NF-kB-GFP reporter, PAF-induced, GFP fluorescence overnight | inhibition, % at 5 µM;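 active = at least 50% inhibition at 5 µM, scaled per plate between neutral and stimulator controls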;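 also: PAF is a Pseudomonas aeruginosa culture filtrate used as stimulus; plate controls were PAF-stimulated DMSO wells for no effect and unstimulated DMSO wells for full effect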
Peg3 promoter: reduces Peg3 promoter-driven luciferase expression in HeLa. HeLa PEG-Prom luciferase reporter, luminescence, overnight. inhibition, % at 20 µM. actives 1.7% (n = 360,000);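 active = inhibition of at least 50% at 20 µM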
HIF-2a block: HIF-2a inhibition; 786-0 RCC cells HIF-2a reporter, luciferase luminescence, overnight; inhibition, % at 18.8 µM; actives 0.72% (n = 360,000);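 active = inhibition of the luminescence signal of 40% or more relative to plate controls, in a single-dose primary screen at 18.75 µM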
TRPM1 prom inh: reduces MITF-dependent TRPM1 promoter luciferase signal | SK-MEL-5 TRPM1 promoter luciferase, 24 h | inhibition, % at 12.5 µM | actives 0.83% (n = 330,000) | AID 488899;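 active = mean inhibition across replicates of 60% or more, whatever share of single replicates reaches that level; inconclusive = some that reach 60%, reason not given; inactive = mean inhibition across replicates below 60%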
Shn3 inh set2: inhibitors of Schnurri-3 3'UTR reporter in osteoblasts; Clone20 osteoblast Shn3 3'UTR firefly luciferase, 24 h; inhibition, % at 12.5 µM; actives 0.52% (n = 360,000); AID 588674;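 active = mean inhibition of at least 75% with every replicate also reaching 75%; inconclusive = mean inhibition at least 75% but some replicate below; inactive = mean inhibition below 75%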;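 also: 0% = median of neutral control wells and 100% = pilot-screen positive control compound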
KKLEB cytotox: CF airway cell cytotoxicity counter-screen; KKLEB CF airway cells viability, ATPlite luminescence, overnight; stronger effect = lower value; cells stimulated with P. aeruginosa culture filtrate; actives 0.36% (n = 360,000); activity change (cytotoxicity), % at 5 µM;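 active = corrected activity change at or below -50% at 5 µM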
Mdm2-MdmX confirm: confirmation of inhibitors of human Mdm2/MdmX interaction, set 2 | shares compounds with HIF-2a block | SaOS-2 split-luciferase Mdm2/MdmX complementation, luminescence | inhibition, % at 8 µM | actives 99% (n = 740) | AID 504601;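 active = mean inhibition of the luminescence signal across two replicates at or above 26 percent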
HIF-2a inh conf: HIF-2a inhibition, single concentration confirmation | shares compounds with HIF-2a block | 786-0 RCC cells, HIF-2a luciferase reporter luminescence, overnight | inhibition, % at 18.8 µM | actives 56% (n = 1,800) | AID 651580;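 active = mean inhibition across four replicates of at least 40 percent at the single tested concentration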
HIF-1a cs: inhibits HIF-1a reporter, a counter-screen for HIF-2a inhibitors | shares compounds with HIF-2a block | inhibition, % at 18.8 µM | MiaPaCa-2 HIF-1a luciferase reporter, desferoxamine, overnight | actives 72% (n = 1,800);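 active = mean inhibition of the reporter signal across four replicates at the single tested dose of 50% or more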
Starred values were filed as active, the others as inactive.

For COc1ccc(N2C(=O)c3ccccc3C2=O)cc1 the results were CF NFkB block -32, Peg3 promoter -23, HIF-2a block -23, TRPM1 prom inh 5, Shn3 inh set2 6 and KKLEB cytotox -8.
For CCCCC(=O)OCc1c(-c2cccc(OC)c2)ncc2ccccc12 the results were CF NFkB block -18, Peg3 promoter 0, HIF-2a block -12, TRPM1 prom inh -1, Shn3 inh set2 3 and KKLEB cytotox -1.
For CC[C@@]1(C(=O)OC)N[C@H](CN(C)S(=O)(=O)c2ccc(-c3ccccc3)cc2)[C@@H]2C(=O)N(Cc3ccccc3)C(=O)[C@@H]21 the results were CF NFkB block -4, Peg3 promoter -8, HIF-2a block 0, TRPM1 prom inh 1, Shn3 inh set2 7, KKLEB cytotox 0 and Mdm2-MdmX confirm 90*.
Screening CCN(CC(=O)Nc1ccc(NC(C)=O)cc1)C(=O)C1(c2ccc(Cl)cc2)CCC1 returned CF NFkB block -54, Peg3 promoter 17, HIF-2a block 51*, Shn3 inh set2 13, KKLEB cytotox 12, HIF-2a inh conf 32 and HIF-1a cs 1.
`CN(N=Nc1nc[nH]c1C(=O)NN)C1CCCCC1` gave CF NFkB block 0, Peg3 promoter 2, HIF-2a block 10, TRPM1 prom inh -3, Shn3 inh set2 23 and KKLEB cytotox 6.
For c1coc(C2=NC(c3ccco3)C(c3ccco3)N2)c1 (stereo not drawn) the results were CF NFkB block -12, Peg3 promoter -68, HIF-2a block -128, TRPM1 prom inh -19, Shn3 inh set2 -25 and KKLEB cytotox 4.
For Cc1ccc(/C=C/S(=O)(=O)NCCC(=O)NCc2ccc(F)cc2)cc1 the results were CF NFkB block -12, Peg3 promoter 18, HIF-2a block 12, TRPM1 prom inh 11, Shn3 inh set2 -13 and KKLEB cytotox 20.
COc1ccc2cc(C3CC=C(CO)CN3S(=O)(=O)c3ccccc3[N+](=O)[O-])n(C(=O)OC(C)(C)C)c2c1 (stereo not drawn) was read as HIF-2a block 13.
Screening COc1ccc(Oc2c(Cl)cnn(-c3ccc(Cl)c(Cl)c3)c2=O)cc1 returned CF NFkB block -20, Peg3 promoter 65*, HIF-2a block 84*, TRPM1 prom inh inconclusive, Shn3 inh set2 19, KKLEB cytotox 3, HIF-2a inh conf 8 and HIF-1a cs 104*.
Screening O=C1C=C(c2cnc3ccccc3c2)C[C@@H](c2ccc3c(c2)OCO3)C1 returned CF NFkB block 14, Peg3 promoter -2, HIF-2a block -16, TRPM1 prom inh -24, Shn3 inh set2 0 and KKLEB cytotox 0.
Screening Cc1sc2nc(C3CC3)nc(SCC(=O)N3c4ccccc4CC3C)c2c1C (stereo not drawn) returned CF NFkB block 3, Peg3 promoter 16, HIF-2a block -6, TRPM1 prom inh 9, Shn3 inh set2 61, KKLEB cytotox -11 and Mdm2-MdmX confirm 101*.
COC(=O)c1c(NC(=O)c2nc3ccccc3s2)sc2c1CC(C)(C)NC2(C)C was read as CF NFkB block 34, Peg3 promoter 104*, HIF-2a block 23, TRPM1 prom inh 77*, Shn3 inh set2 72, KKLEB cytotox -32 and Mdm2-MdmX confirm 93*.
O=C(Nc1ccc(N2CCN(Cc3ccccc3F)CC2)cc1)c1ccc([N+](=O)[O-])o1 was read as CF NFkB block 81*, Peg3 promoter 100*, HIF-2a block 93*, TRPM1 prom inh 98*, Shn3 inh set2 64, KKLEB cytotox -77*, HIF-2a inh conf 31 and HIF-1a cs 105*.
`Cc1ccc2ccccc2c1CSc1nc(N)nc2c1ncn2CC(C)C` gave CF NFkB block 2, Peg3 promoter 0, HIF-2a block -4, TRPM1 prom inh -7, Shn3 inh set2 17 and KKLEB cytotox 4.
`Cc1cccc(NC(=O)c2ccc([N+](=O)[O-])o2)c1C` gave CF NFkB block 48, Peg3 promoter 46, HIF-2a block -11, TRPM1 prom inh 56, Shn3 inh set2 -22 and KKLEB cytotox -9.
For Cc1ccc(C(=O)OCn2ncc(Cl)c(Cl)c2=O)cc1 the results were CF NFkB block 92*, Peg3 promoter 102*, HIF-2a block 92*, TRPM1 prom inh 105*, Shn3 inh set2 91*, KKLEB cytotox -94*, HIF-2a inh conf 98* and HIF-1a cs 107*.
For NC(=O)c1cc2ccncc2c2ccccc12 the results were CF NFkB block 79*, Peg3 promoter -16, HIF-2a block 33, TRPM1 prom inh -9, Shn3 inh set2 6, KKLEB cytotox -7 and Mdm2-MdmX confirm 98*.
CN(Cc1cccc2cnccc12)C(=O)c1cc(COc2ccc(F)cc2F)on1 was read as CF NFkB block -17, Peg3 promoter 15, HIF-2a block -12, TRPM1 prom inh -1, Shn3 inh set2 80 and KKLEB cytotox 3.
Screening CC(=O)OC1CC2C(C)(C)C(=O)C=CC2(C)C2CCC3(C)C(c4ccoc4)OC(=O)C4OC43C12C (stereo not drawn) returned CF NFkB block 33, Peg3 promoter 45, HIF-2a block 45*, Shn3 inh set2 -10, KKLEB cytotox 0, HIF-2a inh conf 42* and HIF-1a cs 59*.
CCN1CCN(c2ccc(S(=O)(=O)N3CCCCC3)cc2NC(=O)/C=C/c2ccc([N+](=O)[O-])cc2)CC1 was read as CF NFkB block -26, Peg3 promoter 76*, HIF-2a block 87*, TRPM1 prom inh 47, Shn3 inh set2 -36, KKLEB cytotox -20, HIF-2a inh conf -17 and HIF-1a cs 101*.
Screening Cc1cc(N)n(-c2ccccn2)n1 returned CF NFkB block 0, Peg3 promoter -48, HIF-2a block -14, TRPM1 prom inh 0, Shn3 inh set2 -12 and KKLEB cytotox 8.
Screening COc1ccccc1NC(=O)CCSc1nnc(-c2ccncc2)o1 returned CF NFkB block -11, Peg3 promoter 9, HIF-2a block 7, TRPM1 prom inh -1, Shn3 inh set2 -3 and KKLEB cytotox 1.

High-throughput results from PubChem.
